This is an account of results in PubChem BioAssay AID488969 (Vanderbilt High Throughput Screening Facility, 2010).

The full ranking holds about 110,000 compounds; the median of “z-score” is about -0.1, and the highest 2% start at about 2. Shown is part of a subset that was picked to be rich in the highest values. Activity calls are given as the source filed them.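 The calls were made as follows: active = z-score in the third read window above 3 or below -3; inactive = the rest.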

Sequence of Metabotropic glutamate receptor 8 (Rattus norvegicus) (P70579 whole entry, looked up): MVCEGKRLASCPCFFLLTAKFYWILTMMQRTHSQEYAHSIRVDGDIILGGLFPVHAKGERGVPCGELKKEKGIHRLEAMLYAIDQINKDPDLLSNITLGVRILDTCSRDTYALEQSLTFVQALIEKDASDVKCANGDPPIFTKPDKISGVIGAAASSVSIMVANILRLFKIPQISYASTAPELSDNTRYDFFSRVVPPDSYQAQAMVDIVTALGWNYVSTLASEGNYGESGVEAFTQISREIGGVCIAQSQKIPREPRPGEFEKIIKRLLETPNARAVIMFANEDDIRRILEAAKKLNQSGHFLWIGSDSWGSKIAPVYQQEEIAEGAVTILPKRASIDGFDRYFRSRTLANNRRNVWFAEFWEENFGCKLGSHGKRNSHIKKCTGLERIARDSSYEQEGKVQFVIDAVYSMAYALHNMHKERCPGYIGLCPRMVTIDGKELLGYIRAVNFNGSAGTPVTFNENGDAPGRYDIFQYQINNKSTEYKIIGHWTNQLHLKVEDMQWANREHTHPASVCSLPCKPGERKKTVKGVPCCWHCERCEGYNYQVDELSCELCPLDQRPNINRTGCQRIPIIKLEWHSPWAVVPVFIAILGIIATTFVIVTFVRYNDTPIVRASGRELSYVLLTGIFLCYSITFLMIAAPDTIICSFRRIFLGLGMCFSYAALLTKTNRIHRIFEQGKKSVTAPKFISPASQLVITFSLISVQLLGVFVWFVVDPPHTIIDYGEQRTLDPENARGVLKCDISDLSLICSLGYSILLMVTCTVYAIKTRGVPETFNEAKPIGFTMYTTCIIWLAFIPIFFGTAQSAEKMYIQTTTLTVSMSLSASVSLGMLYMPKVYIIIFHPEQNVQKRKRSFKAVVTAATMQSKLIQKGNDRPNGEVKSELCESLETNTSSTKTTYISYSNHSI

This assay concerns the target Metabotropic glutamate receptor 8 (Rattus norvegicus) (UniProt P70579). Put plainly: rat mGluR8 modulators via GIRK flux, primary screen, cell-based, thallium flux, HTS (AID 488969). As to conditions: HEK293 rat mGluR8, GIRK (G protein-gated inwardly rectifying potassium channel) thallium flux, FluoZin2; at 10 µM; stronger effect = higher value; submaximal glutamate (EC20) added with thallium.
`O=C(COc1cc(O)c2c(=O)cc(-c3ccccc3)oc2c1)c1ccccc1` gave a z-score of 0.0143.

`N#Cc1cc([N+](=O)[O-])cnc1Nc1ccccc1` came in with a z-score of -0.521.

Compound `COCc1ccc(O)c2ncccc12` came in with a z-score of -0.0472.

As for `O=C(NC(=S)Nc1ccc(N2CCOCC2)cc1)c1ccc(Cl)cc1`, the z-score was 0.272.

`CCOc1ccc(NC(=O)NCCCSC2CCCCC2)cc1`: the z-score came out at 0.197.

For the compound `CCOC(=O)CCC(=O)N1CCOCCOCCN(C(=O)CCC(=O)OCC)CCOCC1`, the z-score is -0.107.

Take `CC(C)C(=O)Nc1ccc(NC(=O)c2cc3ccccc3o2)cc1`: the z-score is -0.885.

The compound `O=C(COc1ccc(S(=O)(=O)NC2CCCCC2)cc1)NCc1cccnc1` yielded a z-score of -0.589.

Compound `Cc1ccsc1/C=N/n1c(-c2ccco2)n[nH]c1=S` came in with a z-score of 0.377.

Regarding `CC(C)C(=O)NC(=S)N(Cc1ccccc1)Cc1ccccc1`, the z-score is 9.57 (active).

As to `Cc1ccc(C2CC2c2n[nH]c(=S)n2-c2ccc(Cl)cc2)cc1` (stereo not given), the z-score turned out to be 2.95.

For `CN1C(=S)SC(/[N+]([O-])=C\c2cccs2)C1(C)C` (stereo not given), the z-score was -0.0661.

As for `Cc1ccc(Nc2nc(N)c([N+](=O)[O-])c(NCc3ccco3)n2)cc1C`, the z-score came out at 0.169.

The compound `COc1ccc(S(=O)(=O)NNC(=O)c2cc3c4ccccc4n(C)c3s2)cc1` had a z-score of -0.127.

In the case of `O=C(Nc1nc2ccccc2s1)c1ccc(Cl)s1`, the z-score was 1.22.

For the compound `COc1ccc(S(=O)(=O)N2CCOCC2)cc1NC(=O)c1ccccc1-c1ccc(C(F)(F)F)cc1`, the z-score came to -0.207.

Consider `CCOC(=O)c1sc(NC(=S)NC(=O)c2ccccc2)c(C(=O)OCC)c1C`, for which the z-score worked out at 0.582.

In turn, `CCn1c(=S)[nH]c2nc3c(cc2c1=O)CCCC3` registered a z-score of 2.31.

Turning to `S=C(NCCN1CCOCC1)Nc1ccc(Cl)cc1`, the z-score was -0.102.

Take `C/C(N)=C(/C#N)C(=O)CSc1nc2ccccc2c(=O)n1-c1ccc(C)c(Cl)c1`: the z-score was -0.275.

`CSCCC(NS(=O)(=O)c1ccc2c(c1)oc(=O)n2C)C(=O)NC1CCCc2ccccc21` (stereo not given) registered a z-score of 0.148.

As to `O=C(COc1ccccc1)OCc1csc(Nc2ccccc2)n1`, the z-score was -0.693.

As to `CCOC(=O)c1cnc(-c2ccccc2)nc1Oc1ccc(C)cc1`, the z-score came out at 2.4.

`O=C(CN1C(=O)NC2(CCCC2)C1=O)N1CCN(C(=O)c2ccco2)CC1` showed a z-score of -1.15.

Turning to `Cc1ccccc1C(=O)NC(=S)NCC(=O)c1ccccc1`, the z-score is -0.0957.

For the compound `COc1ccc(CN2C(=O)c3ccccc3C(/C=N\OCc3ccc(F)cc3)C2=O)cc1` (stereo not given), the z-score came to 0.722.

In turn, `O=C(NC1CCCCC1)C(c1ccc(F)cc1)N(Cc1ccc2c(c1)OCO2)C(=O)c1cnsn1` (stereo not given) came in with a z-score of 0.366.

`c1ccc(COc2ccc(OCCCN3CCCCC3)cc2)cc1` yielded a z-score of 2.89.

Regarding `CC(=O)Oc1c(C(=O)c2nnc(C)o2)c(=O)n(Cc2ccccc2)c2ccccc12`, the z-score was determined as 2.07.

In turn, `CN(C)C(=S)Nn1c(-c2ccccc2)nc2ccccc2c1=O` displayed a z-score of -0.411.

Take `Cc1cccc(C(=O)N2CCC(Cc3ccccc3)CC2)c1[N+](=O)[O-]`: the z-score is 8.23 (active).

Consider `CC(C)C1Cc2c(sc3[nH]c(=S)n(Cc4ccccc4)c(=O)c23)CO1` (stereo not given), for which the z-score was 5.29 (active).

`CCn1c(SCC(=O)N2CCCC2)nnc1-c1ccc(N)cc1`: the z-score was 0.183.

`COCCn1c(SCC(=O)Nc2ccc(N3CCOCC3)cc2)nc2ccccc21`: the z-score amounted to -0.228.

In the case of `Oc1ccc(CN2CCc3ccccc3C2)c2cccnc12`, the z-score is 0.165.

On to `O=C1NN(c2ccccc2)C(=O)/C1=C/c1coc2ccccc2c1=O`, for which the z-score was -0.738.

`CCc1cccc(NC(=O)NC2CCCCC2)c1`: the z-score is 4.38 (active).

Take `Cc1ccc(S(=O)(=O)NNc2nc3ccccc3nc2C(F)(F)F)cc1`: the z-score was -0.286.

As to `CCOC(=O)c1sc(NC(=O)CN(CC)CC)c(C(=O)OCC)c1C`, the z-score came to -0.132.

In turn, `Cn1nnc(NC(=O)CSc2nnnn2-c2ccc(F)cc2)n1` registered a z-score of 0.0243.

`COc1cccc(C(=O)CSc2nnc(-c3cc(OC)cc(OC)c3)o2)c1` came in with a z-score of 0.263.

Compound `COc1ccc(OCC(=O)NNC(=O)C(=O)Nc2ccc(C)cc2)cc1` registered a z-score of 2.73.

`Cc1oc(-c2cccc(Cl)c2)nc1CN1CCC(C(=O)NCC2CCCO2)CC1` (stereo not given) registered a z-score of -0.375.

With `Cc1nn(-c2ccc3nnc(Br)n3n2)c(C)c1Br`, the z-score is -0.48.

Consider `COc1ccc(CCn2c(=N)c(C(=O)NCc3ccco3)cc3c(=O)n4ccccc4nc32)cc1`, for which the z-score was 0.369.

With `O=C(c1ccc([N+](=O)[O-])cc1)N(Cc1ccc(Cl)cc1)N1C(=O)CCCC1=O`, the z-score worked out at -0.682.

In the case of `CC(C)C(c1nnnn1Cc1ccco1)N1CCN(C2CCCC2)CC1` (stereo not given), the z-score is -0.255.

On to `CNC(=O)c1ccc(Oc2ccc(C(=O)NC)cc2)cc1`, for which the z-score was found to be -0.0105.

`COCCN=c1scc(-c2cc(OC)ccc2OC)n1/N=C/c1c[nH]c2ccccc12` displayed a z-score of -0.343.

Regarding `Cc1cc(NC(=O)CSc2nc(C(C)C)nc3sc4c(c23)CCCC4)no1`, the z-score was -0.493.

On to `CCc1c(-c2n[nH]c(=S)n2Cc2ccccc2)csc1C`, for which the z-score was 2.88.

On to `O=C(Cc1cccs1)Nc1ccc(Cl)cc1`, for which the z-score was 0.318.

Take `CCNC(=S)N/N=C(\C)c1ccc(N2CCOCC2)cc1`: the z-score is 0.245.

As for `N#Cc1c(-n2cccc2/C=N/O)sc2c1CCCC2`, the z-score stood at -0.27.

`Cc1ccc(C(=O)NC2(C(F)(F)F)N=C3SCCN3C2=O)cc1` (stereo not given): the z-score came to 2.91.

`CCOC(=O)N1CCN(C(=O)CN(c2cc(C(F)(F)F)ccc2Cl)S(C)(=O)=O)CC1` had a z-score of 0.421.

Take `Cc1cc(CC(C)C)n(-c2nc3ccccc3c(=O)n2OCc2ccccc2)n1`: the z-score is 0.802.

On to `O=C(CC1C(=O)N(c2ccccc2)C(=S)N1c1ccccc1)c1ccccc1` (stereo not given), for which the z-score is 0.466.

Consider `Cc1csc(NC(=S)Nc2cccc(Cl)c2)n1`, for which the z-score is 14.7 (active).

With `CCOC(=O)c1c(NS(=O)(=O)c2cccc(OC)c2)sc2c1CCC2`, the z-score was 16.9 (active).

`Cc1sc2ncnc(N3CCOCC3)c2c1C` registered a z-score of -0.134.

`CCn1c(=O)c2ccccc2n2c(SCC(=O)N3CCc4ccccc4C3)nnc12` returned a z-score of 1.51.

As to `O=C(NC1CC1)C1CCCN1S(=O)(=O)c1ccc2ccccc2c1` (stereo not given), the z-score is -0.112.

Compound `Cc1cc(=O)n2[nH]c(-c3ccccc3Cl)cc2n1` registered a z-score of -0.0492.

Turning to `COc1ccc2[nH]c(=O)c(CN(C(=O)c3ccccn3)c3ccccc3)cc2c1`, the z-score is -0.101.

As to `Cc1ccc(S(=O)(=O)NC(C)C(c2cccs2)N2CCN(c3ccccc3)CC2)cc1` (stereo not given), the z-score was -0.115.

In the case of `CCCOc1ccc(C(=O)NNC(=S)NC(=O)c2cc(-c3ccccc3)nc3ccccc23)cc1`, the z-score is 0.558.

Take `Cc1nn(C)c(C)c1CN(C)C(=O)c1cc2n(n1)C(C(F)(F)F)CC(c1cccs1)N2` (stereo not given): the z-score stood at 0.0534.

`O=C(Nc1ccccc1)Nc1nccs1` had a z-score of 1.3.

`CCc1ccc(C(C)NC(=O)/C=C/c2ccc(Br)cc2)cc1` (stereo not given) yielded a z-score of -0.0914.
